In PubChem BioAssay (NCATS):
Records with an inconclusive call do not appear. A call without a number means that no potency is given here. Values without a mark were called inactive. The source made the active and inactive calls. Unless noted, calls follow the shape of the full dose curve.

How the values were obtained:
[1] = qHTS for Inhibitors of the Functional Ribonucleoprotein Complex (vRNP) of Lassa (LASV) Arenavirus: LASV Primary Screen - GLuc reporter signal (AID 1347082; calls by dose curve; tested in HEK293 reporter line; also: nearly all actives have a fitted effect of over 60% in size; as to activity change, negative = inhibition: series mostly up to about 57 µM)
[2] = qHTS for Inhibitors of the Functional Ribonucleoprotein Complex (vRNP) of Lassa (LASV) Arenavirus: Viability assay - alamar blue signal for LASV Primary Screen (AID 1347083; calls by dose curve; tested in HEK293 reporter line; also: nearly all actives have a fitted effect of over 80% in size; as to activity change, negative = reduced viability: series mostly up to about 57 µM)
[3] = qHTS for Inhibitors of the Functional Ribonucleoprotein Complex (vRNP) of Lymphocytic Choriomeningitis Arenaviruses (LCMV): Viability assay - alamar blue signal for LCMV Primary Screen (AID 1347085; calls by dose curve; tested in HEK293 reporter line; also: nearly all actives have a fitted effect of over 80% in size; as to activity change, negative = lower viability: series mostly up to about 57 µM)
[4] = biological target: Nucleoprotein (Lymphocytic choriomeningitis virus (strain Armstrong)) (UniProt P09992); test: qHTS for Inhibitors of the Functional Ribonucleoprotein Complex (vRNP) of Lymphocytic Choriomeningitis Arenaviruses (LCMV): LCMV Primary Screen - GLuc reporter signal (AID 1347086); also: nearly all actives have a fitted effect of over 70% in size; as to activity change, negative = inhibition: series mostly up to about 57 µM
Sequence of Nucleoprotein (Lymphocytic choriomeningitis virus (strain Armstrong)) (P09992 whole entry, looked up): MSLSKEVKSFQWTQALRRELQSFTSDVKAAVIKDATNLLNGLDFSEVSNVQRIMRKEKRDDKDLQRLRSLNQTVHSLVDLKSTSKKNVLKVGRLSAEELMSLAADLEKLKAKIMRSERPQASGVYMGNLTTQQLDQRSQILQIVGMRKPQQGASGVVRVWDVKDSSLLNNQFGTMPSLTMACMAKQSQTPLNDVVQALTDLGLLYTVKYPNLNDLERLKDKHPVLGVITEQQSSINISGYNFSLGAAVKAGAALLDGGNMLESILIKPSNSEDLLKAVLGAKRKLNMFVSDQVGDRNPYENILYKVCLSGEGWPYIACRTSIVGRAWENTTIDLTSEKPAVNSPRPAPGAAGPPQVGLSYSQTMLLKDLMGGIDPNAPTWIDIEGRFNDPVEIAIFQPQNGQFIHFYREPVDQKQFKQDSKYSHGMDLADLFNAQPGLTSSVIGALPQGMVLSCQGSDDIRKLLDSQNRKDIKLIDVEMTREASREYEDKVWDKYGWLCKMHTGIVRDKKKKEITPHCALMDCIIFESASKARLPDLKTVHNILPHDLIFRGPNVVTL
Potency is read from the fitted curve at half-maximal effect.

Row | Structure (SMILES) | Potency [1] | Potency [2] | Potency [3] | Potency [4] | activity change, negative = inhibition [1] | activity change, negative = reduced viability [2] | activity change, negative = lower viability [3] | activity change, negative = inhibition [4]
1 | C=CC(C)(CCC=C(C)C)OC(=O)CC(C)C (stereo not given) | inactive | inactive | inactive | inactive |  |  |  | 
2 | COc1cc2c(cc1O)[C@@H]1Cc3cc(OC)c(OC)cc3C(C2)N1C | inactive | inactive | inactive | inactive |  |  |  | 
3 | C/C=C/c1ccc2oc(-c3ccc(O)cc3)c(C)c2c1 | inactive | inactive | inactive | inactive |  |  |  | 
4 | COC(=O)C1(Cc2ccc(O)c(CC3OC3(C)C)c2)OC(=O)C(O)=C1c1ccc(O)cc1 (stereo not given) | inactive | inactive | inactive | inactive |  |  |  | 
5 | CC/C=C\CCOC(=O)c1ccccc1 | inactive | inactive | inactive | inactive |  |  |  | 
6 | CCCCN(CCCC)CC(O)c1cc(Cl)cc2c1-c1ccc(Cl)cc1C2=Cc1ccc(Cl)cc1 (stereo not given) | inactive | inactive | inactive | inactive |  |  |  | 
7 | O=C1CCCCCCCCCCCCCCCO1 | inactive | inactive | inactive | inactive |  |  |  | 
8 | C=C1C2CC[C@]3(CCC4[C@@]5(C)CCC[C@@]4(CN(CCO)C5)[C@@H]3C2)[C@@H]1O (stereo not given in full) | inactive | inactive | inactive | inactive |  |  |  | 
9 | CC(=O)Oc1ccc2c(C)cc(=O)oc2c1 | inactive | inactive | inactive | inactive |  |  |  | 
10 | CC(C)(OC1OC(CO)C(O)C(O)C1O)[C@H]1Oc2ccc3ccc(=O)oc3c2[C@H]1O (stereo not given in full) | inactive | inactive | inactive | inactive |  |  |  | 
11 | COC1[C@@H](OC)C[C@H](C)[C@@H](OC)C2=CC(=O)C=C(NC(=O)/C(C)=C/C=C\[C@H](OC)[C@@H](OC(N)=O)/C(C)=C/[C@@H]1C)C2=O (stereo not given in full) |  |  |  |  | 1.65% [at 5.82 µM] | 7.34% [at 5.82 µM] | 15.6% [at 5.82 µM] | 12.1% [at 5.82 µM]
12 | O=C(/C=C/c1ccccc1)OC/C=C/c1ccccc1 | inactive | inactive | inactive | inactive |  |  |  | 
13 | CCc1c(C(=O)NCCc2ccc(N3CCCCC3)cc2)[nH]c2ccc(Cl)cc12 | inactive | inactive | inactive | inactive |  |  |  | 
14 | C=C1C(O)C[C@H]2C(=C)CCC3[C@H](OC(=O)[C@]3(O)CO)[C@@H]12 (stereo not given in full) | inactive | inactive | inactive | inactive |  |  |  | 
15 | O=C(Nc1ncc(SCCN2CCCC2)s1)[C@]1(c2ccc(S(=O)(=O)C3CC3)cc2)C[C@@H]1C1CCCCC1 | inactive | inactive | inactive | inactive |  |  |  | 
16 | CCCCC/C=C\C/C=C\C/C=C\CCCCCCC(=O)O[C@H](COCCCCCCCCCCCCCCCC)COP(=O)([O-])OCC[N+](C)(C)C |  |  |  |  | -13.6% [at 5.82 µM] | 4.54% [at 5.82 µM] | 13.1% [at 5.82 µM] | 9.5% [at 5.82 µM]
17 | O=C(/C=C/c1ccc(O)cc1)OC[C@H]1O[C@@H](Oc2c(-c3ccc(O)cc3)oc3cc(O)cc(O)c3c2=O)[C@H](O)[C@@H](O)[C@@H]1O | inactive | inactive | inactive | inactive |  |  |  | 
18 | COc1cc(O)c2c(=O)c3c(O[C@H]4O[C@@H](CO)[C@H](O)[C@@H](O)[C@@H]4O)ccc(O)c3oc2c1 | inactive | inactive | inactive | inactive |  |  |  | 
19 | CC1=CC[C@H](CC=O)C1(C)C | inactive | inactive | inactive | inactive |  |  |  | 
20 | CC(=O)O[C@@H]1[C@H](OC(=O)CC(C)C)c2c(ccc3ccc(=O)oc23)OC1(C)C | inactive | inactive | inactive | inactive |  |  |  | 

Row | Structure (SMILES) | Potency [1] | Potency [2] | Potency [3] | Potency [4] | activity change, negative = inhibition [1] | activity change, negative = reduced viability [2] | activity change, negative = lower viability [3] | activity change, negative = inhibition [4]
21 | Cc1ccc2c(c1)C(=O)c1ccccc1C2=O | inactive | inactive | inactive | inactive |  |  |  | 
22 | CCCCCCCCOC(C)=O | inactive | inactive | inactive | inactive |  |  |  | 
23 | CC(C)=CCC/C(C)=C/C(=O)O | inactive | inactive | inactive | inactive |  |  |  | 
24 | COc1cc2c(cc1O)CC[n+]1cc3c(OC)c(OC)ccc3cc1-2 | inactive | inactive | inactive | inactive |  |  |  | 
25 | COc1cc(C(=O)OC2CC3CCC2(C)C3(C)C)ccc1OC(C)=O (stereo not given) | inactive | inactive | inactive | inactive |  |  |  | 
26 | C=C[C@]1(C)C=C2C(=O)C[C@H]3C(C)(C)CCC[C@]3(C(=O)O)[C@@]2(O)CC1 | inactive | inactive | inactive | inactive |  |  |  | 
27 | CC(C)=CCOc1c2ccoc2c(OCC=C(C)C)c2oc(=O)ccc12 | inactive | inactive | inactive | inactive |  |  |  | 
28 | C[C@@H]1CCN(C(=O)CC#N)C[C@H]1N(C)c1ncnc2[nH]ccc12 | inactive | inactive | inactive | inactive |  |  |  | 
29 | COc1ccc(CC(=O)c2ccc(OC3OC(CO)C(O)C(O)C3O)cc2O)cc1 (stereo not given) | inactive | inactive | inactive | inactive |  |  |  | 
30 | CCCc1ccc(OC)cc1 | inactive | inactive | inactive | inactive |  |  |  | 
31 | NC(C(=O)O)C1ON=C(Cl)C1O (stereo not given) | inactive | inactive | inactive | inactive |  |  |  | 
32 | O=c1c2ccccc2nc2n1CCC2 | inactive | inactive | inactive | inactive |  |  |  | 
33 | C=C[C@H]1[C@H](O[C@@H]2O[C@H](CO)[C@@H](O)[C@H](O)[C@H]2O)OC=C2C(=O)OCC[C@]21O | inactive | inactive | inactive | inactive |  |  |  | 
34 | O=C(O)CCC[C@H](O)\C=C/C=C/C=C/[C@H](O)C/C=C\CCCCCO |  |  |  |  | 12% [at 0.757 µM] | 2.93% [at 0.757 µM] | -25.2% [at 0.757 µM] | -1.08% [at 0.757 µM]
35 | O=C1C[C@@H](c2ccc(O)c(O)c2)Oc2c1ccc(O[C@@H]1O[C@H](CO)[C@@H](O)[C@H](O)[C@H]1O)c2O | inactive | inactive | inactive | inactive |  |  |  | 
36 | CC(C)CCCCCCCCCCCCCCC(=O)O | inactive | inactive | inactive | inactive |  |  |  | 
37 | COC(=O)C1=COC(O[C@H]2OC(CO)[C@H](O)C(O)C2O)[C@H]2C1C(=O)C[C@@H]2C (stereo not given in full) | inactive | inactive | inactive | inactive |  |  |  | 
38 | C=C1[C@H](n2cnc3c(=O)[nH]c(N)nc32)C[C@H](O)[C@H]1CO | inactive | inactive | inactive | inactive |  |  |  | 
39 | COC(=O)c1ccccc1-n1c(C)nc2ccccc2c1=O | inactive | inactive | inactive | inactive |  |  |  | 
40 | CC1(C)C=Cc2c(c3c(c4c(=O)c(-c5ccc(O)cc5)coc24)OC(C)(C)CC3)O1 | inactive | inactive | inactive | inactive |  |  |  | 

Row | Structure (SMILES) | Potency [1] | Potency [2] | Potency [3] | Potency [4] | activity change, negative = inhibition [1] | activity change, negative = reduced viability [2] | activity change, negative = lower viability [3] | activity change, negative = inhibition [4]
41 | C[C@@H]1C[C@H]2[C@@H]3C[C@H](F)C4=CC(=O)C=C[C@@]4(C)[C@]3(F)[C@H](O)C[C@]2(C)[C@@]1(O)C(=O)CO | inactive | inactive | inactive | inactive |  |  |  | 
42 | O=c1cc(-c2ccc(O)c(O)c2)oc2ccccc12 | inactive | inactive | inactive | inactive |  |  |  | 
43 | CCCCCCCC1CCC(=O)O1 (stereo not given) | inactive | inactive | inactive | inactive |  |  |  | 
44 | COc1cc(C2OCC3C(c4ccc(OC5OC(CO)C(O)C(O)C5O)c(OC)c4)OCC23)ccc1O (stereo not given) | inactive | inactive | inactive | inactive |  |  |  | 
45 | Nc1nc2c(ncn2[C@@H]2O[C@H](COP(=O)(O)OP(=O)(O)OP(=O)(O)O)[C@@H](O)C2O)c(=O)[nH]1 (stereo not given in full) | inactive | inactive | inactive | inactive |  |  |  | 
46 | O=C1c2c(O)cc(O)cc2O[C@H](c2ccc(O)c(O)c2)[C@@H]1O | inactive | inactive | inactive | inactive |  |  |  | 
47 | CC(=O)OCC1=C(C(=O)O)N2C(=O)[C@@H](NC(=O)Cc3ccccc3)[C@H]2SC1 | inactive | inactive | inactive | inactive |  |  |  | 
48 | COc1cc(C2C(c3ccccc3)C(c3cc(OC)cc(=O)o3)C2c2ccccc2)oc(=O)c1 (stereo not given) | inactive | inactive | inactive | inactive |  |  |  | 
49 | COc1cc(C(=O)O)cc(OC)c1OC | inactive | inactive | inactive | inactive |  |  |  | 
50 | COc1cc(CCc2ccccc2)c(C(=O)O)c(O)c1C/C=C(/C)CCC=C(C)C | inactive | inactive | inactive | inactive |  |  |  | 
51 | NC(=O)c1ncn([C@@H]2O[C@H](CO)[C@@H](O)[C@@H]2O)c1N | inactive | inactive | inactive | inactive |  |  |  | 
52 | C#CCCC/C(=C\C(=O)N(C)[C@H](C(=O)N(C)[C@H](C(=O)N(C)[C@H](C(=O)N(C)[C@H](C(N)=O)C(C)C)C(C)C)C(C)C)C(C)C)OC | inactive | inactive | inactive | inactive |  |  |  | 
53 | O=c1cc(CCc2ccccc2)oc2cccc(O)c12 | inactive | inactive | inactive | inactive |  |  |  | 
54 | O=c1c(-c2ccc(O)cc2)coc2cc(OC3O[C@H](CO)[C@H](O)[C@H](O)[C@H]3O)cc(O)c12 (stereo not given in full) | 19.3 µM (active) | 17.2 µM (active) | 21.7 µM (active) | 19.3 µM (active) |  |  |  | 
55 | CC(C)(O)[C@H](O)COc1c2occc2cc2ccc(=O)oc12 | inactive | inactive | inactive | inactive |  |  |  | 
56 | CC(C)CN(C[C@H](O)[C@H](Cc1ccccc1)NC(=O)O[C@H]1CCOC1)S(=O)(=O)c1ccc(N)cc1 | inactive | inactive | inactive | inactive |  |  |  | 
57 | O=c1ccc2ccc(O[C@@H]3O[C@H](CO)[C@@H](O)[C@H](O)[C@H]3O)c(O)c2o1 | inactive | inactive | inactive | inactive |  |  |  | 
58 | CC(=O)OC1[C@H](Oc2c(O)c(C)c3c4c2[C@@H](C)CC[C@@H]4[C@@H](C)C[C@@H]3C=C(C)C)OC[C@@H](O)[C@@H]1O (stereo not given in full) | inactive | inactive | inactive | inactive |  |  |  | 
59 | CC(C)CCO | inactive | inactive | inactive | inactive |  |  |  | 
60 | CCCCCCCCCCCCC(=O)CCCCC(=O)O | inactive | inactive | inactive | inactive |  |  |  | 
